Measurements published in PubChem BioAssay (Tox21).
Inconclusive results are not listed. Activity calls are given as the source filed them. Unless noted, the call rests on the fitted dose curve; in most records, active means well fitted curve in the direction sought with a large enough effect in the repeat runs; inconclusive means weak or mixed curves; inactive means no such curve, though single readings can be large; an effect the other way counts as inactive or inconclusive.

Experiments:
[1] = qHTS assay to identify small molecule antagonists of the estrogen related receptor (ERR) signaling pathway (AID 1224819;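 further: luminescence from an ERR-driven luciferase reporter measured with One-Glo reagent; series mostly up to about 46 µM; nearly all actives have a fitted effect of over 50% in size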)
Procedure, shortened: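 ERR reporter cells were plated at 2,000 cells/well and left 6 h at 37 C/5% CO2 before pin-tool transfer of compounds in DMSO. After 18 h at 37 C, One-Glo was added and luminescence was read 30 min later at room temperature.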

[2] = qHTS assay to identify small molecule agonists of the estrogen related receptor signaling pathway with the pleiotropic PPARgamma coactivator (PGC) (AID 1224823)
Procedure, shortened: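 Compounds dissolved in DMSO are added by pin tool to PGC/ERR cells that have settled for 6 h, and incubation continues 18 h at 37 C. Reporter output is measured as One-Glo luminescence.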

[3] = qHTS assay to identify small molecule agonists of the estrogen related receptor (ERR) signaling pathway (AID 1224820)
Procedure, shortened: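 An ERR cell line provided by NTP was seeded at 2,000 cells per well and allowed to settle for 6 h before compounds in DMSO were added. After 18 h at 37 C, luciferase activity was measured by One-Glo luminescence.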

[4] = qHTS assay for small molecule agonists of the p53 signaling pathway (AID 651631; calls by dose curve; further: nearly all actives have a fitted effect of over 15% in size)
Procedure, shortened: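 Readout was fluorescence from the LiveBLAzer FRET substrate, applied for 2 h at room temperature after 16 h compound exposure at 37 °C. Cells were the p53RE-bla HCT-116 line, with beta-lactamase driven by p53 response elements.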

[5] = qHTS assay for small molecules that induce genotoxicity in human embryonic kidney cells expressing luciferase-tagged ATAD5 (AID 651632); further: nearly all actives have a fitted effect of over 15% in size
Procedure, shortened: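 Test compounds were delivered by pin tool onto HEK293T reporter cells (2,000/well) expressing ATAD5 fused to luciferase. After 16 hr at 37C, 5% CO2, Amplite was added for 30 min at room temperature and luminescence was measured.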

[6] = qHTS assay for small molecule agonists of the p53 signaling pathway - cell viability (AID 651633; calls by dose curve; further: series mostly up to about 83 µM; nearly all actives have a fitted effect of over 30% in size)
Procedure, shortened: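 Viability counter-read: CellTiter-Glo luminescence (30 min, room temperature) in the same p53RE-bla plates. These plates had been exposed to compounds for 16 h at 37 C.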

[7] = qHTS assay for small molecule disruptors of the mitochondrial membrane potential - cell viability (AID 720634; calls by dose curve;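 further: human HepG2 liver cancer cells; series mostly up to about 83 µM; nearly all actives have a fitted effect of over 20% in size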)
Procedure, shortened: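 Same-well counter-screen: following the MMP dye addition, CellTiter-Glo was added to 1 hr compound-treated HepG2 cells and luminescence read after 30 min at room temperature.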

[8] = qHTS assay for small molecule disruptors of the mitochondrial membrane potential (AID 720635)
Procedure, shortened: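 Mitochondrial membrane potential tracked with Mito-MPS dye, red aggregates (ex 540/em 590 nm) against green monomers (ex 490/em 535 nm). Compound treatment 1 hr at 37C, dye 30 min in HepG2.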

[9] = qHTS assay to test for compound auto fluorescence at 590 nm (red) in HepG2 cells (AID 720674)
Procedure, shortened: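 We screened compounds on adherent HepG2 cells, incubating them for an hour at 37 C in 5% CO2 before reading emission at 590 nm under 540 nm excitation; values reflect equivalence to Rose Bengal sodium fluorescence.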

[10] = qHTS assay to test for compound auto fluorescence at 535 nm (green) in HepG2 cells (AID 720675)
[11] = qHTS assay to test for compound auto fluorescence at 460 nm (blue) in HEK293 cells (AID 720678)
Procedure, shortened: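 Blue read-out at excitation 405 nm and emission 460 nm follows overnight compound exposure of HEK293 cells at 37C in 5% CO2. Activity is given as auto fluorescence equivalency to triamterene.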

[12] = qHTS assay to test for compound auto fluorescence at 590 nm (red) in HEK293 cells (AID 720679)
Procedure, shortened: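 Red channel, Ex/Em 540/590nm; signal expressed as equivalency to Rose Bengal sodium. HEK293, 2,000 cells/well, 10% dialyzed FBS; 23 nL compound pinned after 4-5 hr attachment; overnight 37C/5% CO2 before reading.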

[13] = qHTS assay to test for compound auto fluorescence at 535 nm (green) in HEK293 cells (AID 720680)
[14] = qHTS assay to test for compound auto fluorescence at 460 nm (blue) in HEK293 cell free culture (AID 720681)
Procedure, shortened: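 Blue fluorescence (Ex 405/Em 460 nm, triamterene-equivalent) was read immediately after pin transfer of compound or DMSO into medium (DMEM, 10% FBS) without cells.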

[15] = qHTS assay to test for compound auto fluorescence at 535 nm (green) in HEK293 cell free culture (AID 720682)
Procedure, shortened: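 Compounds were pin-transferred into cell-free DMEM with 10% FBS, and green fluorescence was read at excitation 485 nm and emission 535 nm. Intensities were expressed as fluorescein-equivalent values.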

[16] = qHTS assay to test for compound auto fluorescence at 590 nm (red) in HEK293 cell free culture (AID 720683)
Procedure, shortened: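 Red-channel autofluorescence of compounds in culture medium (DMEM, 10% FBS), no cells, measured at 540/590 nm. Rose Bengal sodium is the reference fluorophore for equivalence.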

[17] = qHTS assay to test for compound auto fluorescence at 590 nm (red) in HepG2 cell free culture (AID 720684)
Procedure, shortened: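 Cell-free; medium MEM + 10% FBS; compound or DMSO added by pintool; read Ex 540/Em 590 nm; Rose Bengal sodium as red reference fluorophore.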

[18] = qHTS assay to test for compound auto fluorescence at 460 nm (blue) in HepG2 cell free culture (AID 720685)
Procedure, shortened: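 Cell-free plates of MEM plus 10% FBS received 23 nL compound or DMSO vehicle; blue-channel (405/460 nm) intensity scored against triamterene as reference fluorophore.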

[19] = qHTS assay to test for compound auto fluorescence at 535 nm (green) in HepG2 cell free culture (AID 720686)
[20] = qHTS assay to test for compound auto fluorescence at 460 nm (blue) in HepG2 cells (AID 720687)
Procedure, shortened: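 Blue-channel autofluorescence (Ex/Em 405/460 nm, triamterene-equivalent) was measured after 1 hr compound exposure at 37 C, 5% CO2. Cells were HepG2, plated overnight at 37 C in MEM plus 10% FBS.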

[21] = biological target: Glucocorticoid receptor (Homo sapiens) (UniProt P04150); experiment: qHTS assay to identify small molecule agonists of the glucocorticoid receptor (GR) signaling pathway (AID 720691; active means well fitted activation curve with a large enough effect in the signal ratio in the repeat runs, not every such curve was filed as active; the % refers to the signal ratio)
Sequence of Glucocorticoid receptor (Homo sapiens) (P04150 whole entry, looked up): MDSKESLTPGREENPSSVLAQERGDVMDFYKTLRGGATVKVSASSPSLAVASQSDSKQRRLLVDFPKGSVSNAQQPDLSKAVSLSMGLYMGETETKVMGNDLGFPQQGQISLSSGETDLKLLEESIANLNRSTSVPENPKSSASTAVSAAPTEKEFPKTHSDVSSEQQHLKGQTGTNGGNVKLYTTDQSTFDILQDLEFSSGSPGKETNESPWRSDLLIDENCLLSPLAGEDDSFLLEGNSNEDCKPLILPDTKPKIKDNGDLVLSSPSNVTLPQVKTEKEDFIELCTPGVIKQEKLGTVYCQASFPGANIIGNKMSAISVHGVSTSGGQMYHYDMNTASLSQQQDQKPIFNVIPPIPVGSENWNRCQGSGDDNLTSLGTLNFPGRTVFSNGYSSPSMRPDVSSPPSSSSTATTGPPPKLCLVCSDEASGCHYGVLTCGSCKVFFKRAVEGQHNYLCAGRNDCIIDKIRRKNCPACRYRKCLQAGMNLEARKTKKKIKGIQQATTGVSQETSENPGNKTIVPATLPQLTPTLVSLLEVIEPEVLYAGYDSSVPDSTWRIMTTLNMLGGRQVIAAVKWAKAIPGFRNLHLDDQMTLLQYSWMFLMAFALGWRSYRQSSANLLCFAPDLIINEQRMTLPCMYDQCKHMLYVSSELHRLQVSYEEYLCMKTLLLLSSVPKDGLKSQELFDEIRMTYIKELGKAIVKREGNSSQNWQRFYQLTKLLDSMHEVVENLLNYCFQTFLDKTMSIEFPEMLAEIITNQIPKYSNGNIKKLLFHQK
Procedure, shortened: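 A HeLa cervical cancer line expressing GR and a glucocorticoid response element-driven beta-lactamase gene is treated with compounds for 18 h; LiveBLAzer B/G FRET substrate is then applied and fluorescence read.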

[22] = biological target: Glucocorticoid receptor (Homo sapiens) (UniProt P04150); experiment: qHTS assay to identify small molecule antagonists of the glucocorticoid receptor (GR) signaling pathway (AID 720692; active means well fitted inhibition curve with a large enough effect in the signal ratio in the repeat runs, not every such curve was filed as active; the % refers to the signal ratio)
Procedure, shortened: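 GRE-bla HeLa line, dex-stimulated (5 nM final). Compound exposure 18 h, 37 C. Beta-lactamase FRET read after 2 h RT substrate.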

[23] = qHTS assay to identify small molecule antagonists of the glucocorticoid receptor (GR) signaling pathway - cell viability counter screen (AID 720693); further: nearly all actives have a fitted effect of over 55% in size
[24] = qHTS assay for identifying genotoxic compounds that show differential cytotoxicity against isogenic chicken DT40 cell lines with known DNA damage response pathways - wild type cell line (AID 743012); further: nearly all actives have a fitted effect of over 60% in size
Procedure, shortened: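 300 wt DT40 cells/well; cpd (DMSO) pintool-transferred after ~0.5 h at 37 C/5% CO2; 40 h incubation; CellTiter-Glo added, 30 min RT; luminescence read.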

[25] = qHTS assay for identifying genotoxic compounds that show differential cytotoxicity against isogenic chicken DT40 cell lines with known DNA damage response pathways - Rev3 mutant cell line (AID 743014); further: nearly all actives have a fitted effect of over 55% in size
[26] = qHTS assay for identifying genotoxic compounds that show differential cytotoxicity against isogenic chicken DT40 cell lines with known DNA damage response pathways - Rad54/Ku70 mutant cell line (AID 743015); further: nearly all actives have a fitted effect of over 60% in size
[27] = qHTS assay to identify small molecule antagonists of the androgen receptor (AR) signaling pathway - cell viability counter screen (AID 743033; further: nearly all actives have a fitted effect of over 45% in size)
[28] = qHTS assay to identify small molecule antagonists of the androgen receptor (AR) signaling pathway using the MDA cell line - cell viability counter screen (AID 743041; further: nearly all actives have a fitted effect of over 45% in size)
Procedure, shortened: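 Viability read by CellTiter-Fluor fluorescence in the same wells as the antagonist screen, added after 15.5 h of a 16 h, 37C exposure. Human breast carcinoma MDA-kb2 AR-luc cells, compounds co-dosed with agonist R1881.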

[29] = qHTS assay to identify small molecule antagonists of the thyroid receptor (TR) signaling pathway - cell viability counter screen (AID 743064); further: nearly all actives have a fitted effect of over 50% in size
Procedure, shortened: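 In-well cytotoxicity read by CellTiter-Fluor (30 min, 37 C) following 23.5 h exposure of GH3 cells bearing a TRE-luciferase sensor. Compounds were added alongside 1 nM (final) T3 to drive TR transactivation.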

[30] = qHTS assay to identify small molecule antagonists of the thyroid receptor (TR) signaling pathway (AID 743065); further: series mostly up to about 70 µM; nearly all actives have a fitted effect of over 55% in size
Procedure, shortened: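 Antagonism measured as loss of luciferase signal in GH3 cells stably carrying a TRE-luciferase reporter, co-treated with compound and T3 (1 nM final) for 23.5 h at 37 C. Viability was read in the same well by CellTiter-Fluor.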

[31] = test system: thyroid hormone receptor (rat, GH3 cells); experiment: qHTS assay to identify small molecule agonists of the thyroid receptor (TR) signaling pathway (AID 743066; calls by dose curve)
[32] = qHTS assay to identify small molecule antagonists of the estrogen receptor alpha (ER-alpha) signaling pathway - cell viability counter screen (AID 743074; calls by dose curve;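 further: HEK293 cells carrying ER-alpha-UAS-bla reporter stimulated with 17beta-estradiol; nearly all actives have a fitted effect of over 45% in size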)
[33] = qHTS assay to identify small molecule antagonists of the estrogen receptor alpha (ER-alpha) signaling pathway using the BG1 cell line - cell viability counter screen (AID 743081);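 further: compound given together with 17beta-estradiol as the ER stimulus; series mostly up to about 70 µM; nearly all actives have a fitted effect of over 45% in size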
[34] = qHTS assay to identify small molecule antagonists of the estrogen related receptor (ERR) signaling pathway from Tox21 library - cell viability counter screen (AID 1224834); further: nearly all actives have a fitted effect of over 30% in size
Procedure, shortened: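 In this quantitative HTS format, ERR cells receive compounds in DMSO and are incubated for 17.5 h at 37 C. Live-cell protease activity is then detected with CellTiter-Fluor.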

[35] = qHTS assay to identify small molecule antagonists of the estrogen related receptor signaling pathway with the pleiotropic PPARgamma coactivator (PGC) from Tox21 10K library - cell viability counter screen (AID 1224840; active means well fitted cell-killing curve with a large enough effect in the repeat runs, not every such curve was filed as active; further: nearly all actives have a fitted effect of over 40% in size)
Procedure, shortened: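 Viability counter screen, PGC/ERR cells: 17.5 h compound exposure at 37 C, CellTiter-Fluor fluorescence endpoint.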

[36] = qHTS assay to identify small molecule agonists of the estrogen related receptor signaling pathway with the pleiotropic PPARgamma coactivator (PGC) from Tox21 10K library (AID 1224842); further: nearly all actives have a fitted effect of over 15% in size
Procedure, shortened: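 Luminescence from One-Glo (30 min, room temperature) measured after PGC/ERR cells had 18 h at 37 C with pinned compound (23 nL in DMSO). Cells had been seeded at 2,000 per well and pre-incubated 6 h.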

[37] = qHTS assay to identify small molecule antagonists of the estrogen related receptor (ERR) signaling pathway from Tox21 library (AID 1224848); further: nearly all actives have a fitted effect of over 50% in size
Procedure, shortened: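 Luciferase luminescence (ONE-Glo, 30 min room temperature) was the read-out. Cells of the NTP-supplied ERR line, 2,000 per well, were given 6 h at 37 C before compound addition in DMSO and 18 h exposure at 37 C.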

[38] = qHTS assay to identify small molecule antagonists of the estrogen receptor alpha (ER-alpha) signaling pathway using the BG1 cell line in the presence of 0.1 nM 17-beta-estradiol - cell viability counter screen (AID 1259241); further: nearly all actives have a fitted effect of over 40% in size
Procedure, shortened: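 Cytotoxicity counter-screen: live-cell protease activity measured by fluorescence (30 min reagent step) in the same wells. Cells were VM7Luc4E2 with endogenous ER-alpha and ERE-driven luciferase, treated 22 hr at 37C alongside 0.1 nM 17beta-estradiol final.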

[39] = qHTS assay to identify small molecule antagonists of the androgen receptor (AR) signaling pathway using the MDA cell line in the presence of 0.5 nM R1881 - cell viability counter screen (AID 1259242); further: nearly all actives have a fitted effect of over 45% in size
Procedure, shortened: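 Human breast carcinoma MDA-kb2 cells, cultured without CO2, receive compounds alongside 0.5 nM (final) R1881 agonist. After 16 hr at 37C, viability is taken as live-cell protease signal.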

[40] = qHTS assay to identify small molecule phospholipidosis (PLD) inducers (AID 1259344; active means well fitted curve in the direction sought with a large enough effect; an effect the other way counts as inactive or inconclusive)
Procedure, shortened: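 Phospholipid accumulation was scored by imaging: fixed, Hoechst-counterstained HepG2 cells stained with LipidTOX Red after 24 h compound exposure at 37 C. Read-outs were pit count and pit intensity per well or per cell, with amiodarone and DMSO controls.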

[41] = biological target: Nuclear receptor subfamily 1 group I member 2 (Homo sapiens) (UniProt O75469); experiment: Human pregnane X receptor (PXR) small molecule agonists, qHTS assay (AID 1346982); further: nearly all actives have a fitted effect of over 35% in size
Sequence of Nuclear receptor subfamily 1 group I member 2 (Homo sapiens) (O75469 whole entry, looked up): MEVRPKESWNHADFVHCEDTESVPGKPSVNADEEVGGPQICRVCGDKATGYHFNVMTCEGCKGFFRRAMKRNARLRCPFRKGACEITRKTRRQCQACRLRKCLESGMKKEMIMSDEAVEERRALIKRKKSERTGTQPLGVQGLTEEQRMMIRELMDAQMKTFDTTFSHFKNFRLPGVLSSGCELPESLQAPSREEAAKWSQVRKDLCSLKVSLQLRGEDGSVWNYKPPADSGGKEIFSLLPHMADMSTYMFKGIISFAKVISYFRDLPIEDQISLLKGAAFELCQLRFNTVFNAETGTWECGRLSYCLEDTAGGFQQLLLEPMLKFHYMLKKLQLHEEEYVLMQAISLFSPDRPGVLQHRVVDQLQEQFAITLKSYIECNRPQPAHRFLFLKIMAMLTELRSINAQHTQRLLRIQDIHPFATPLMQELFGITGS
Procedure, shortened: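 After plating in 5% charcoal-stripped FBS and a 5 hr rest, PXR-Luc HepG2 cells received compounds in DMSO. Following 24 hr at 37 C, ONE-Glo was added and light output read.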

[42] = biological target: Acetylcholinesterase (Homo sapiens) (UniProt P22303); experiment: Acetylcholinesterase (AChE) small molecule antagonists: enzyme-based qHTS assay (AID 1347397; calls by dose curve; further: nearly all actives have a fitted effect of over 55% in size); conditions: Potency: AChE enzyme activity inhibition; outcome: AChE enzyme activity inhibition
Sequence of Acetylcholinesterase (Homo sapiens) (P22303 whole entry, looked up): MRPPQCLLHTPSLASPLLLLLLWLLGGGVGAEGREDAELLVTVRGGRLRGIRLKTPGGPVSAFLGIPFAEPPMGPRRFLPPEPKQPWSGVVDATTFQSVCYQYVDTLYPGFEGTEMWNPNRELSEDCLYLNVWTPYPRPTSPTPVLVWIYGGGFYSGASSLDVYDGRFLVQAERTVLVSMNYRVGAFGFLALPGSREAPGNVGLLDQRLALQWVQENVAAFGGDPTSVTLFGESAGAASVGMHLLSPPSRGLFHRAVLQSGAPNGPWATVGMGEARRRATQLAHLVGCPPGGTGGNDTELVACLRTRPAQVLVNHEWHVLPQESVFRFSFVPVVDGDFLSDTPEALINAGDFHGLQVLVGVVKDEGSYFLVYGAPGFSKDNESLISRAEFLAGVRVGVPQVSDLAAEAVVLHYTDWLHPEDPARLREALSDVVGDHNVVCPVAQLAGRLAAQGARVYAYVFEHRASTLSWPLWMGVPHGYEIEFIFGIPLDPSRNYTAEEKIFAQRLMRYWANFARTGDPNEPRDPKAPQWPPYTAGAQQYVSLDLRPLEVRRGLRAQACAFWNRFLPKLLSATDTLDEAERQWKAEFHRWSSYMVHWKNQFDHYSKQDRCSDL
Procedure, shortened: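 Colorimetric DTNB readout of acetylthiocholine hydrolysis, 10 min at room temperature, after 30 min room-temperature exposure of 50 mU/mL recombinant human enzyme to compound; DMSO vehicle control.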

[43] = biological target: Acetylcholinesterase (Homo sapiens) (UniProt P22303); experiment: Acetylcholinesterase (AChE) small molecule antagonists: fluorescence cell-based qHTS assay (AID 1347398; calls by dose curve; further: nearly all actives have a fitted effect of over 50% in size); conditions: Potency: AChE activity; outcome: AChE activity
Procedure, shortened: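 Cellular AChE activity read as thiocholine from acetylthiocholine hydrolysis, detected by Thiolite Green fluorescence at 490/520 nm after 40 min at room temperature. Compounds were pre-incubated 30 min at 37 C on adherent SH-SY5Y cells.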

[44] = biological target: Acetylcholinesterase (Homo sapiens) (UniProt P22303); experiment: Acetylcholinesterase (AChE) small molecule antagonists: enzyme-based qHTS assay with human liver microsomes (AID 1347399; calls by dose curve; further: nearly all actives have a fitted effect of over 60% in size); conditions: Potency: qHTS inhibition; outcome: qHTS inhibition
Procedure, shortened: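 Recombinant human AChE (50 mU/mL in the enzyme mix) and human liver microsomes (0.25 mg/mL final) were preincubated with compound and NADPH (0.25 mg/mL final) for 30 min at 37 C. Acetylthiocholine/DTNB was then added; thiocholine was read colorimetrically after 10 min at room temperature.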

Measured: Potency

CCn1cnc2c(Nc3cccc(Cl)c3)nc(N[C@@H]3CCCC[C@@H]3N)nc21
inactive: [1] | [2]

Cc1c2ccncc2c(C)c2c1[nH]c1ccccc12
inactive: [3] | [2]

O=C(O)/C=C\C(=O)O
not listed: [1] | [2] | [3]
inactive: all other assays above
